Screens deposited in PubChem by The Scripps Research Institute Molecular Screening Center.
Rows were chosen to be rich in hits. Some 3.5% of all compounds tested hit in one or more screens of this group.
MITF primary: blocks human microphthalmia-associated transcription factor; actives 0.91% (n = 650,000); AID 1259374; inhibition, % at 2.6 µM; AlphaScreen MITF homodimerization, bead proximity signal; in the data active = inhibition above about 50%
TEAD-YAP block: TEAD-YAP interaction inhibition | actives 1.4% (n = 640,000) | inhibition, % at 9.12 µM | HEK-TIYL cells, TEAD-Gal4/YAP UAS-luciferase luminescence; in the data active = inhibition above about 32%
GPR151 activ: human GPR151 activation. activation, % at 11.2 µM. PathHunter beta-arrestin GPR151 cells, luminescence. actives 1% (n = 650,000); in the data active = activation above about 4.9%
Target sequence (Q8TDV0 whole entry, looked up): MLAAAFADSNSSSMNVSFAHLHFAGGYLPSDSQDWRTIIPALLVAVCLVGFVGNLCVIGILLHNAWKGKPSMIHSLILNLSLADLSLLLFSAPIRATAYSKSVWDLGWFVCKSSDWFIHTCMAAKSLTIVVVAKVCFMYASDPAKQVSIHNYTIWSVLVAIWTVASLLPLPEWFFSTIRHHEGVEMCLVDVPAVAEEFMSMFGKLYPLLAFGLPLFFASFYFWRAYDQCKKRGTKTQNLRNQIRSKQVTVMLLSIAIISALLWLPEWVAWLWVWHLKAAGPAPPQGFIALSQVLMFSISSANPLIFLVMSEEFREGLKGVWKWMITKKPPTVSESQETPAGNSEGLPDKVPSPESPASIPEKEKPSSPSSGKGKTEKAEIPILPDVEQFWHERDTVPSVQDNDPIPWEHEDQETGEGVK
FBW7 act: human FBW7 E3 ligase activation, primary screen; Q969H0; AlphaScreen FBW7–phospho-cyclin E peptide binding, activator screen; normalized activity (activation), % at 26.1 µM; actives 0.13% (n = 650,000); AID 1259310; in the data active = normalized activity above about 1.9%;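 also: purified mutant Fbw7 with reduced substrate affinity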
Of the large screens only hits and unclear results are named; the others gave an inactive call.

O=C(Cc1ccccc1)n1nc(-c2cccnc2)nc1NCc1ccccc1	none
O=C(Nc1cccc(N2CCC(NCC3(O)CCCCC3)CC2)c1)c1ccncc1	none
O=c1c(-c2cnn(-c3ccccc3)c2)coc2cc(O)ccc12	TEAD-YAP block 33.0
Cc1cc(NC(=O)Nc2ccccc2)ccc1N1CCCCC1=O	TEAD-YAP block 37
Cc1cc(NC(=O)Cn2c3c(c4ccccc42)CCC3)no1	TEAD-YAP block 57.4
C(=N\n1cnnc1)/c1ccc2c(c1)OCO2	none
CC(=O)Nc1ccc(N=Nc2ccc(O)cc2)cc1	TEAD-YAP block 56
CSc1ccccc1NC(=O)CNC(=O)c1c[nH]c2ccccc12	none
COC(=O)c1cc(Nc2cccc(OC)c2)c2cc(Cl)ccc2n1	TEAD-YAP block 38
CC1=C(C(=O)OC(C)C)C(c2ccc(Br)cc2)N2C(=O)CCSC2=N1 (stereo unspecified)	none
COc1ccc(/C=C2\SC(=Nc3ccccc3F)NC2=O)c(OC)c1	none
O=C(/C=C/Nc1ccccc1[N+](=O)[O-])c1ccccc1	TEAD-YAP block 67
CCCN(CCC)C(=O)CSc1nc2nc(C)c(Cc3cccc(Cl)c3)c(C)n2n1	none
O=C(CN1CCOCC1)Nc1ccc(Br)cn1	none
COc1ccc(/C=C2/SC(=Nc3ccccc3)NC2=O)cc1OC	none
Cc1cc(C(=O)Nc2ccc3ccccc3c2)oc1C	none
CCN1C(=O)CC(C(=O)Nc2ccc(OC)cc2)SC1=Nc1cccc(Cl)c1 (stereo unspecified)	none
CN1C/C(=C\c2ccncc2)C(=O)/C(=C/c2ccncc2)C1	TEAD-YAP block 95
Cc1cc(NCCc2ccc(O)cc2)nc(Nc2ccc(-n3ccnc3)cc2)n1	TEAD-YAP block 42
COC(=O)c1c(N2C(N)=C(C#N)C(c3ccccc3)C3=C2CCCC3=O)sc2c1CCCC2 (stereo unspecified)	TEAD-YAP block 54.4
COc1ccccc1CNC(=O)Nc1ccc(-c2cn[nH]c2)cc1OCCN1CCOCC1	none
Nc1ccc(Cl)c(NC(=O)c2ccc(Cl)cc2Cl)c1	TEAD-YAP block 87.4
CC(=O)Oc1ccc(-c2nc3ccc(C)cc3s2)cc1	TEAD-YAP block 98
CC(=O)c1c(C)oc2ccc(NS(=O)(=O)c3c(C)cc(C)cc3C)cc12	TEAD-YAP block 37
O=C(CNS(=O)(=O)c1ccccc1)NCC(=O)Nc1ccccc1	none
O=C1CC2(CC2(c2ccccc2)c2ccccc2)C(=O)N1c1cccc([N+](=O)[O-])c1 (stereo unspecified)	none
COc1cccc(CN2CCC(=O)N(Cc3ccc(F)cc3)CC2)c1	none
Oc1ccc(-c2cn3c(n2)SCC3)cc1O	MITF primary 65
COc1cccc(C(=O)Nc2ccc3c(c2)OCCO3)c1	TEAD-YAP block 79.0
Cc1ccc(S(=O)(=O)Nc2ccccc2C(=O)Nc2nc(-c3ccc(Br)s3)cs2)cc1	TEAD-YAP block 52.9
CC1=NN(C(=O)c2ccccc2)C(C)(C)C1	none
c1ccc(-n2cnc3c(Nc4ccc(N5CCOCC5)cc4)nc(Nc4cccnc4)nc32)cc1	TEAD-YAP block 41
CCOc1ccccc1-c1nnc(SCC(=O)NC2CC3CCC2C3)o1 (stereo unspecified)	none
NC(CCCc1ccccc1)c1ccc2c(c1)OCCO2 (stereo unspecified)	TEAD-YAP block 54.7
CN(C)c1ccc(CN2CCC(C(N)=O)CC2)cc1	MITF primary 76
COc1cc(Nc2nc(Nc3cccc(N(C)C)c3)ncc2C)cc(OC)c1OC	TEAD-YAP block 54
O=C(Nc1ccc(N2CCOCC2)cc1)c1csc(Br)n1	TEAD-YAP block 51.9
COc1ccc(O)c(/C=N/NC(=O)c2cncc(Br)c2)c1	TEAD-YAP block 81
Fc1ccc(C2=CC(c3ccccc3)n3nnnc3N2)cc1 (stereo unspecified)	none
COc1ccc(NCc2ccc(C(=O)O)o2)cc1	none
CCCNc1nc(-c2ccc(OC)nc2)nc2c1ncn2-c1ccccc1	TEAD-YAP block 32.6
Nc1cccc(-c2nc(Nc3ccccc3)c3ncn(-c4ccsc4)c3n2)c1	TEAD-YAP block 49.4
N#C/C(C(N)=O)=C1\Oc2c(cc(O)cc2-c2ccccc2)S1	TEAD-YAP block 37
Cc1cc(C)c2c(n1)nn1c(NCc3ccco3)cc(C)nc21	FBW7 act 254
CCOc1ccccc1N1C(=O)NC(=O)/C(=C/c2ccco2)C1=O	none
Cc1nc(NCc2ccc(Cl)cc2)c2c(C)c(C)sc2n1	TEAD-YAP block 39.2
O=C(Nc1ccc(Cl)c(-c2nc3ccccc3o2)c1)c1ccccc1F	none
C/C(=N\N)C1CCC2C3CCC4=C/C(=N\N)CCC4(C)C3CCC12C (stereo unspecified)	none
Cc1ccc2cc3c(NCc4cccs4)n[nH]c3nc2c1	none
COC(=O)c1ccccc1N(Cc1ccccc1)S(=O)(=O)c1ccc(OC)cc1	TEAD-YAP block 51.1
O=C(CC1(O)C(=O)Nc2ccccc21)c1ccc([N+](=O)[O-])cc1 (stereo unspecified)	none
COC(=O)C1=CN(C2CCCC2)C=C(C(=O)OC)C1c1ccc(F)cc1	FBW7 act 3.1
O=c1c(Cl)c(Cl)cnn1-c1ccccc1	TEAD-YAP block 93
O=C(NCCN1CCOCC1)C1CCN(c2ccc(Nc3ccc(-n4ccnc4)cc3)nn2)CC1	none
COc1ccc(C2SCCN2S(C)(=O)=O)cc1OC (stereo unspecified)	none
COc1ccc(/C=C2\C=C(c3ccc(Br)cc3)OC2=O)cc1C	none
CCCCC(=O)c1ccc(-c2ccccc2)cc1	none
CS(=O)(=O)N(CC(=O)NCCC1=CCCCC1)c1ccc(F)c(Cl)c1	none
CC1CCCC(NC(=O)C2N(CC3CCCO3)C(=O)C3C(C(=O)Nc4ccc(F)c(Cl)c4)C4C=CC32O4)C1C (stereo unspecified)	none
CCOc1ccc(Nc2nc(NCc3ccccc3)c3ccccc3n2)cc1	TEAD-YAP block 33.4
CN(C)c1ccc(/C=N/NC(=O)c2[nH]ncc2Br)cc1	TEAD-YAP block 32
COc1cccc(-c2nc(C3CCCN3C(=O)CC(C)CC(=O)O)n3ccccc23)c1 (stereo unspecified)	none
COC(=O)COc1ccc2c(=O)c(-c3ccc4c(c3)OCCO4)c(C(F)(F)F)oc2c1	none
COc1ccc(-c2nc(NCCO)c3ncn(C(C)C)c3n2)cc1	none
Cc1ccc(N2C(=O)C3C4c5ccccc5C(C=O)(c5ccccc54)C3C2=O)cc1[N+](=O)[O-] (stereo unspecified)	TEAD-YAP block 34
O=C(Nc1cccc(O)c1)c1ccccc1	TEAD-YAP block 48.5
Cc1cc(NC(=O)CCN2C(=O)C3C4C=CC(C4)C3C2=O)cc(C)c1Br (stereo unspecified)	none
COc1ccc(N2CCN(Cc3cccc(OC)c3OC)CC2)cc1	none
O=C(/C=C/Nc1ccc(Br)cc1)c1cccs1	TEAD-YAP block 41
CCOC(=O)COc1ccc2ccccc2c1/C=C/[N+](=O)[O-]	none
Cc1ccc(F)cc1-n1c(/C=C/c2ccc(OCc3ccc(Cl)c(Cl)c3)cc2)nc2ccccc2c1=O	none
COc1cccc(-c2nc(C=Nc3cccc(C)c3)c(O)o2)c1	none
COc1ccc(C(=O)Nc2sc3c(c2C#N)CCC3)cc1	TEAD-YAP block 37.3
COc1ccc(-n2nc(C(=O)NCC(=O)Nc3cc(OC)c(OC)c(OC)c3)c3ccccc3c2=O)cc1OC	TEAD-YAP block 49
Nc1c(C(=O)Nc2cccc(C(=O)O)c2)sc2nc3c(cc12)CCC3	TEAD-YAP block 57
